SMILES strings stand for the structures. The whole screen tested about 3,300 compounds, of which about 280 (8.5%) were called active. The sample as a whole holds a higher share of actives than the screen did. Unmarked numbers belong to inactive results.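 Rule for the calls: active = mean growth inhibition over the two runs of 50% or more; inactive = mean growth inhibition under 50%.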

A short description of this experiment: A549 NSCLC cell proliferation inhibitors – ATP luminescence, human non-small cell lung line, primary screen (AID 371).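 Note: compound exposure lasted 72 h before the ATP read; 0% = untreated cell signal and 100% = no luminescence left.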 The settings on record: at 10 µM, hits give high values.
For `O=c1c2ccccc2ncn1Cc1ccco1`, the growth inhibition is 1.72%.

Consider `N#CC1=C2SCC(O)(c3ccccc3)N2C(=O)CC1c1ccccc1` (configuration not stated), for which the growth inhibition was 61.5% (active).

Turning to `Clc1ccc(-c2nnc3sc(Cc4cccs4)nn23)cc1`, the growth inhibition was 15%.

`CC(NCCc1ccc(O)cc1)C(O)c1ccc(O)cc1` (configuration not stated): the growth inhibition was 1.42%.

Turning to `O=C(O)C1CC=CCC1C(=O)N1CCN(c2nc(-c3ccccc3)c3ccccc3n2)CC1` (configuration not stated), the growth inhibition is 25.7%.

As to `COc1ccccc1-n1c(=O)c2c3c(sc2n2c(SC)nnc12)CCC3`, the growth inhibition is 6.85%.

Consider `COc1cc(=O)[nH]c(=O)n1CC(=O)c1ccccc1`, for which the growth inhibition is -1.03%.

As for `Cc1ccc(-n2ncc3c(NCc4ccc5c(c4)OCO5)ncnc32)c(C)c1`, the growth inhibition was 52.8% (active).

For the molecule `C=C(C)CN(CC)CCC(=O)Nc1ccc(OC)cc1OC`, the growth inhibition was 4.6%.

As to `C/C(=N\O)c1ccc2[nH]ccc2c1`, the growth inhibition was 9.01%.

Regarding `COc1ccc(-n2c(SCC(N)=O)nc3sc4c(c3c2=O)CCN(C)C4)cc1`, the growth inhibition was 8.23%.

`CCOC(=O)COn1c(=O)c(-c2ccc(OC)c(OC)c2)[n+]([O-])c2ccccc21`: the growth inhibition is 4.28%.

As to `COc1ccccc1-c1nn2c(-c3ccc(C(C)(C)C)cc3)nnc2s1`, the growth inhibition was 83.3% (active).

As for `C=C1[C@@H](C)C2[C@H](Cc3ccccc3)NC(=O)[C@]23OC(=O)CC[C@H](O)CCC[C@H](C)C/C=C/[C@H]3[C@@H]1O` (some centres not stated), the growth inhibition was 61% (active).

Consider `COc1cc2nc(N3CCN(C(=O)c4ccco4)CC3)nc(N)c2cc1OC`, for which the growth inhibition is 82.5% (active).

As to `CCN1CCc2c(C#N)c(N3CCOCC3)nc(NCCO)c2C1`, the growth inhibition is 6.84%.

In the case of `CCC1CCCCN1c1nc(-c2ccncc2)nc2ccccc12` (configuration not stated), the growth inhibition is 74.9% (active).

For `CCCCOc1ccc(C(=O)OC2CC(C)N(C)CC2C)cc1` (configuration not stated), the growth inhibition is 90% (active).

For `COCCNc1oc(-c2ccc(F)cc2)nc1C#N`, the growth inhibition was 2.78%.

`O=c1[nH]nc2n1CCCCC2`: the growth inhibition is 2.49%.

For `CCOc1cccc(-c2nnc3sc(C4CCCCC4)nn23)c1`, the growth inhibition was 79% (active).

With `Cc1cccn2c(=O)c3cc(C(N)=S)c(=N)n(CCCOC(C)C)c3nc12`, the growth inhibition is 51.3% (active).

With `COc1ccc(C2C=C(c3ccc(C)cc3)Nc3ncnn32)cc1` (configuration not stated), the growth inhibition was 30.1%.

As to `Cc1noc(NS(=O)(=O)c2ccc(NC(=O)COc3ccccc3)cc2)c1C`, the growth inhibition was -8.3%.

Turning to `CCOc1cccc(-c2nnc3sc(-c4ccc(C)cc4)nn23)c1`, the growth inhibition was 48.3%.

For `CN=c1sc2ccccc2n1CC(O)COCc1ccco1` (configuration not stated), the growth inhibition was -6.68%.

Turning to `Cn1c(N2CCOCC2)nc2c1c(=O)n(Cc1ccc(Cl)c(Cl)c1)c(=O)n2C`, the growth inhibition was 36.7%.

On to `Cc1cc(=O)oc2c(CN3CCC(C)CC3)c(O)c(Cl)cc12`, for which the growth inhibition is -0.87%.

With `Cc1cc(=O)oc2cc(OCCSCCN3CCOCC3)ccc12`, the growth inhibition was 8.74%.

On to `CN1Cc2c(N3CCOCC3)nc(SCc3ccccc3)c(C#N)c2CC1(C)C`, for which the growth inhibition was 45.5%.

`CC1N(O)C(c2ccc(Cl)cc2Cl)N(O)C1(C)C` (configuration not stated): the growth inhibition was -11.8%.

For `C=CCn1c(SCC#N)nc2c(c1=O)C(C)(C)Cc1ccccc1-2`, the growth inhibition was 28.8%.

`O=C1NC(=O)C(c2cn(-c3ccccc3)nc2-c2ccc(F)cc2)N1` (configuration not stated): the growth inhibition was 10.6%.

With `Cc1nc(N2CCOCC2)c(C#N)c2c1COC(C)(C)C2`, the growth inhibition was 12.7%.

Turning to `N#Cc1ccc(-c2ccco2)nc1SCC(=O)c1ccc(Cl)cc1`, the growth inhibition is 36.8%.

As for `O=c1[nH]c(-c2ccccn2)nc2ccccc12`, the growth inhibition was 57.6% (active).

`Cc1nc(NS(=O)(=O)c2ccccc2)sc1NC(=O)OC(C)C`: the growth inhibition is 3.58%.

As to `Cc1ccc(S(=O)(=O)/C(C#N)=C/c2c(N3CCN(C)CC3)nc3c(C)cccn3c2=O)cc1`, the growth inhibition was -1.01%.

On to `CCCCCCCC(=O)OCC(=O)[C@@]1(O)CC[C@H]2[C@@H]3CCC4=CC(=O)CC[C@]4(C)[C@H]3[C@@H](O)C[C@@]21C`, for which the growth inhibition is 26.8%.

As to `O=C(NCc1ccco1)c1ccc(=O)[nH]n1`, the growth inhibition was -4.07%.

`Cc1ccc(C2CC(c3cccs3)n3nc(N)nc3N2)cc1` (configuration not stated): the growth inhibition is 17.9%.

On to `CC(=O)NC1(C(F)(F)F)C(=O)Nc2c1c(=O)n(C)c(=O)n2C` (configuration not stated), for which the growth inhibition was 0.54%.

As for `COC(=O)c1ccc(Cn2c(O)c(N=O)c3ccccc32)o1`, the growth inhibition is 8.55%.

`CN1C(=O)c2c(sc3c2CCCC3)NC1c1ccccc1O` (configuration not stated): the growth inhibition is 27.8%.

`COCCCNC(=O)c1c(N)n(/N=C/c2cccnc2)c2nc3ccccc3nc12`: the growth inhibition was 4.43%.

On to `CC(=O)Oc1ccccc1C1OC(=O)c2ccccc2N1C(C)=O` (configuration not stated), for which the growth inhibition is 4.51%.

`Cc1ccc(-c2nnc(-c3ccccc3)o2)cc1Br`: the growth inhibition was 10.3%.

For `COCCOC(=O)c1c(C)nc(SCC(=O)Nc2ccc(C)cc2)c(C#N)c1-c1ccco1`, the growth inhibition was 3.22%.

For the molecule `O=S(=O)(c1ccccc1)N1CCC(N2CCN(c3ccccc3)CC2)CC1`, the growth inhibition was 4.82%.

As to `Cc1cc(=O)n(CCC(=O)O)c2ccccc12`, the growth inhibition was 0.16%.

For `CCN(CC)CCOC(=O)C(c1ccccc1)c1ccccc1`, the growth inhibition was 2.67%.

As for `O=C1c2ccccc2C(=O)C1c1ccc2ccccc2n1`, the growth inhibition is 74.9% (active).

On to `O=C(CCCN1C(=O)c2ccccc2C1=O)N1CCC(c2ccccc2)C1` (configuration not stated), for which the growth inhibition is -0.61%.

As for `COc1ccc(/C(O)=C2/C(=O)C(=O)N(CCCN(C)C)C2c2ccc(C)o2)cc1Cl` (configuration not stated), the growth inhibition was 1.2%.

In the case of `COC(=O)/C=c1/s/c(=C(/C#N)C(=O)N2CCCCC2)n(-c2ccccc2)c1=O`, the growth inhibition was -4.39%.

Turning to `CCOc1ccc(C2=Nn3c(nnc3-c3cccnc3)SC2)cc1`, the growth inhibition is 22.4%.

Turning to `Cn1c(NCC(O)c2ccccc2)nc2c1c(=O)n(Cc1ccc(Cl)c(Cl)c1)c(=O)n2C` (configuration not stated), the growth inhibition was 88% (active).

On to `Cn1c(=O)c2c3c(sc2n2c(SCc4ccccc4)nnc12)CCCC3`, for which the growth inhibition was 8.25%.

Turning to `CSc1nc2sc3c(c2c2nnnn12)CC(C)(C)OC3`, the growth inhibition is 9.43%.

As for `Cc1cc(C)n(S(=O)(=O)/C=C/c2ccccc2)n1`, the growth inhibition is 68.5% (active).

As for `CCOC(=O)c1cnn2c1[nH]c(=O)c1ccccc12`, the growth inhibition is 7.89%.

Take `CC(=O)Nc1ccc(Oc2ccc3nc(C)[nH]c3c2)cc1`: the growth inhibition was 10.6%.

Turning to `Clc1ccc(COc2ccccn2)c(Cl)c1`, the growth inhibition is 1.66%.

Turning to `CCN1CCc2c(C#N)c(NCc3ccccc3)nc(NCCO)c2C1`, the growth inhibition is 3.07%.

In the case of `Cc1nnc2n(Cc3ccccc3)c(=O)c3c4c(sc3n12)COC(C(C)C)C4` (configuration not stated), the growth inhibition is 72.3% (active).

For the molecule `COc1cccc2c(=O)c(SC(F)(F)C(F)C(F)(F)F)c(C)[nH]c12` (configuration not stated), the growth inhibition is 46.7%.

For `Nc1c2c(nc3ccccc13)N(C1CCCCC1)CC2`, the growth inhibition was 38.8%.

As to `COc1ccccc1N1CCN(C(=O)c2c(C)cc(=O)oc2C)CC1`, the growth inhibition is -0.18%.

On to `Oc1ccc(/C=C/c2cc(O)cc(O)c2)cc1`, for which the growth inhibition is 63.9% (active).

Turning to `C[C@]12CC[C@@H]3c4ccc(O[C@@H]5O[C@H](C(=O)O)[C@@H](O)[C@H](O)[C@H]5O)cc4CC[C@H]3[C@@H]1C[C@@H](O)[C@@H]2O`, the growth inhibition is -8.48%.

Turning to `CC(C)OCCCNc1ncnc2c1cnn2-c1ccccc1`, the growth inhibition was 35.1%.

On to `Cc1ccccc1COc1ccc(/C(O)=C2/C(=O)C(=O)N(CCCn3ccnc3)C2c2ccco2)cc1` (configuration not stated), for which the growth inhibition is 1.79%.

Take `COc1ccccc1NC(=O)CSc1nnc(-c2ccc(NC(C)=O)cc2)n1C`: the growth inhibition was -3.92%.

As to `c1ccc2c(c1)[nH]c1c(N3CCC4(CC3)OCCO4)ncnc12`, the growth inhibition is 34%.

Consider `CCN(CC)CCCN1C(=O)C(=O)/C(=C(/O)c2ccccc2)C1c1cc(OC)ccc1OC` (configuration not stated), for which the growth inhibition is 6.35%.

As to `Cc1cc(=O)oc(C)c1C(=O)NCCN1CCOCC1`, the growth inhibition is -2.84%.

Take `Cc1ccc(S(=O)(=O)N(CC(O)CN(C)C)c2ccccc2)cc1` (configuration not stated): the growth inhibition was 5.21%.

Turning to `COc1ccc2c(c1OC)C(=O)O[C@@H]2[C@H]1c2c(cc3c(c2OC)OCO3)CCN1C`, the growth inhibition is 28.5%.

For the molecule `O=C1C2ON(c3ccccc3)C(c3ccncc3)C2C(=O)N1c1ccccc1` (configuration not stated), the growth inhibition is -3.79%.

For the molecule `CC(=O)O[C@@]12CO[C@@H]1C[C@H](O)[C@@]1(C)C(=O)[C@H](O)C3=C(C)[C@@H](OC(=O)[C@H](O)[C@@H](NC(=O)OC(C)(C)C)c4ccccc4)C[C@](O)([C@@H](OC(=O)c4ccccc4)[C@H]21)C3(C)C`, the growth inhibition was 55.2% (active).

For the molecule `CCOC(=O)c1cc2c(=O)n3cccc(C)c3nc2n(Cc2cccnc2)c1=N`, the growth inhibition is 1.61%.

`COc1ccc(CNc2oc(COc3ccc(Cl)cc3)nc2C#N)cc1`: the growth inhibition was 74.1% (active).

As to `Cc1ccc2nc(NCc3ccccc3)[nH]c2c1`, the growth inhibition is 66.2% (active).

For the molecule `COC(=O)c1ccc(N2C(=O)CC(N3CCN(C(=O)c4ccco4)CC3)C2=O)cc1` (configuration not stated), the growth inhibition is -5.76%.

`COc1ccc(C(CC(=O)N2CCOCC2)C(C)C)cc1` (configuration not stated): the growth inhibition was -4.83%.

Consider `CCOc1ccc(/C(O)=C2/C(=O)C(=O)N(c3nc(C)c(C)s3)C2c2ccco2)cc1` (configuration not stated), for which the growth inhibition is 18.5%.

For `CCCSc1nnc2n(C)c(=O)c3c4c(sc3n12)CCC4`, the growth inhibition is 20.4%.

Turning to `CCCOc1ccc2nc(NC(=O)OC)[nH]c2c1`, the growth inhibition is 48.4%.

Regarding `CCCCNC(=O)N1CCOCCOCCN(C(=O)NCCCC)CCOCCOCC1`, the growth inhibition was 2.12%.

In the case of `O=C(O)c1cnn2c(C(F)(F)F)cc(-c3ccco3)nc12`, the growth inhibition is -1.5%.

As for `O=C(c1cncc(Br)c1)N1CCCc2ccccc21`, the growth inhibition is 8.54%.

`CCOc1ccc(S(=O)(=O)N(C)C)cc1-c1nc2c(C(C)(C)C)nn(C)c2c(=O)[nH]1`: the growth inhibition is -2.28%.

Turning to `CCc1nc2n[nH]c(N)c2c2c1CSC(C)(C)C2`, the growth inhibition was 12.5%.

`COc1ccccc1C1CC(c2ccc(Cl)cc2)Nc2nc(N)nn21` (configuration not stated): the growth inhibition is 8.72%.

For `CCCc1nnc(NC(=O)Nc2ccccc2OC)s1`, the growth inhibition was 17.3%.

In the case of `c1ccc(-c2ccc(C(c3ccccc3)n3ccnc3)cc2)cc1` (configuration not stated), the growth inhibition is 78.7% (active).

`C=CCOC(=O)C1=C(C)NC(SCC(=O)N(CC)CC)=C(C#N)C1c1ccccc1` (configuration not stated): the growth inhibition is 51.2% (active).

Take `COc1ccc(CCNc2oc(COc3ccccc3)nc2C#N)cc1`: the growth inhibition is 31.8%.

In the case of `Cn1c(OCc2cccnc2)nc2c1c(=O)n(Cc1ccc(Cl)cc1)c(=O)n2C`, the growth inhibition was 35.5%.

On to `COc1cc(C2C(C#N)=C(N)Oc3cc(C)n(CCN4CCOCC4)c(=O)c32)cc(OC)c1OC` (configuration not stated), for which the growth inhibition is 3.04%.

Take `Cc1c(O)c(CN2CCCC2)cc2c1oc(=O)c1ccccc12`: the growth inhibition is 9.98%.

As for `CCCCCCSC1=C(C#N)C(c2ccccc2)CC(=O)N1` (configuration not stated), the growth inhibition is 17.1%.

Consider `Cc1cccc(N2CN=c3s/c(=C\c4ccncc4)c(=O)n3C2)c1`, for which the growth inhibition was 5.71%.

As for `Cc1ccc(-n2c(SCC(=O)NCc3ccco3)nc3nc4c(cc3c2=O)COC(C)(C)C4)cc1`, the growth inhibition is 7.55%.

Consider `COc1ccc(C2=CC(c3ccc(C)cc3)n3nnnc3N2)cc1` (configuration not stated), for which the growth inhibition was 27.9%.

As for `CN(C)CCCN1c2ccccc2Sc2ccc(Cl)cc21`, the growth inhibition is 92.2% (active).

In the case of `CCCNCC(O)COc1ccccc1C(=O)CCc1ccccc1` (configuration not stated), the growth inhibition was 54.2% (active).
